About 13,000 (27%) of roughly 48,000 compounds showed an effect of 50% or more. The list shows a part of the results.

The experiment has as its system Wolbachia pipientis. Kind of experiment: Anti-Wolbachia Cell-Based Screen. The experiment is classed as functional. More on the design: scale not given: in the data most compounds retested in dose-response had high values. The settings on record: 5 µM.
On to `CCc1ncc(CN(C)C2CCN(c3sccc3C#N)C2=O)s1` (stereo not drawn), for which the “Percent Effect” value is 0.715%.
For the compound `Cc1cc(C)nc(C2CCCN2C(=O)c2cnco2)n1` (stereo not drawn), the “Percent Effect” value is given as 140.7%.
On to `CNc1cncc(C2CCCN2C(=O)Cn2c(=O)oc3ccccc32)n1` (stereo not drawn), for which the “Percent Effect” value was 88.17%.
For `O=C1CCc2cc(S(=O)(=O)NC(=O)c3ccc4c(c3)OCO4)ccc2N1`, the “Percent Effect” value worked out at -58.45%.
Turning to `Cc1noc(C)c1CN1CCC2(CC1)CN(c1ccccn1)CCO2.O=C(O)C(F)(F)F.O=C(O)C(F)(F)F`, the “Percent Effect” value is -6.126%.
Turning to `CN(Cc1ncnn1C1Cc2ccccc2C1)C1CCS(=O)(=O)C1` (stereo not drawn), the “Percent Effect” value was determined as 124.4%.
`Cc1ncc(C(=O)N2CC(C(=O)N3CCCCCC3)C2)c(C)n1`: the “Percent Effect” value came to 132.1%.
`Cc1ccc(NC(=O)C2CCc3ccccc3N2)cc1` (stereo not drawn): the “Percent Effect” value is recorded as -1.128%.
For the compound `Cn1c(=O)c2cc(C(=O)NCCOc3ccccc3)ccc2n(C)c1=O`, the “Percent Effect” value is on record as 103.9%.
Then `CC(C)(C)C(=O)NCCC(=O)NS(=O)(=O)c1cccnc1`, with 1.555%; and `Cc1ccn2ncc(C(=O)N3CCCC(c4cc(C)[nH]n4)C3)c2n1` (stereo not drawn), with 1.6%.
Turning to `Cc1cnn(CC2CCCN2C(=O)c2ccc3[nH]nnc3c2)c1` (stereo not drawn), the “Percent Effect” value is listed as 0.8571%.
For the compound `CN1CCC(N2CCC(c3ccccc3C(=O)O)C2)CC1` (stereo not drawn), the “Percent Effect” value is 13.56%.
Take `CC(=O)N1CCCN(c2nccc(-c3cn(C)nc3C)n2)CC1`: the “Percent Effect” value is listed as -3.527%.
Take `CN1CCN(C[C@@H]2OC[C@H]3CN(Cc4cccc(F)c4)CC[C@H]32)CC1.O=C(O)C(F)(F)F.O=C(O)C(F)(F)F.O=C(O)C(F)(F)F`: the “Percent Effect” value was determined as -7.407%.
Then `CC(C)(C)NC(=O)N1CCC(Oc2ccc(C(F)(F)F)cn2)CC1`, with 116.4%; and `CCN(C)C[C@@H]1CN(S(=O)(=O)c2cccc(Cl)c2)C[C@@H]1CO`, with 13.86%; and `CNC(=O)C(NC(=O)c1nccn2ccnc12)c1ccc(F)c(F)c1` (stereo not drawn), with 7.625%.
As to `COCC1CN(C(=O)Cc2ccccn2)Cc2ncn(C)c21` (stereo not drawn), the “Percent Effect” value was determined as -6.541%.
For the compound `CCN(c1ccccc1C(=O)O)S(=O)(=O)c1cccc2cccnc12`, the “Percent Effect” value was determined as -1.145%.
With `Cc1cccnc1CNCC1(O)CCCN(Cc2ccc(F)cc2)C1=O` (stereo not drawn) the figure was 9.379%; with `CC[C@@H](CO)NC(=O)c1coc(COc2ccc(OC)cc2)n1`, -6.129%.
For `COCCN1CCc2c(CNC(=O)c3nccn3C)cncc2C1.Cl.Cl.Cl`, the “Percent Effect” value is reported as -25.03%.
For the compound `CCn1c(CN2CCOC(Cn3cccn3)C2)nc2c(F)cccc21` (stereo not drawn), the “Percent Effect” value is reported as -12.64%.
Regarding `NC(=O)Cn1cc(NC(=O)N2CCCC2)cn1`, the “Percent Effect” value is listed as -13.27%.
`Cc1cc2c(=O)n(CCOCCO)cnc2s1`: the “Percent Effect” value was -13.8%.
`c1cc(C2CCCN2CC2CCCCC2)n[nH]1` (stereo not drawn): the “Percent Effect” value amounted to 159.6%.
Take `COc1cc(NC(=O)NCc2ccccn2)cc(OC)c1`: the “Percent Effect” value is 6.3%.
On to `O=S1(=O)C[C@@H]2[C@H](C1)N(Cc1ncc[nH]1)CCN2CC1CC1`, for which the “Percent Effect” value is -14.64%.
Then `CS(=O)(=O)N1CCOCC2(CCN(c3cnccn3)CC2)C1`, with -8.044%.
Regarding `c1ccc(-c2nnc(CNCC3CCCN3c3cccnn3)o2)cc1` (stereo not drawn), the “Percent Effect” value was determined as -18.66%.
As for `Cc1cccc(CN2C[C@@H]3CN(C(=O)c4ccco4)C[C@@H]3C2=O)c1`, the “Percent Effect” value was -8.497%.
Then `Cc1cc(NC(=O)NC(C)CO)ccc1OCC(F)(F)F` (stereo not drawn), with -7.879%; and `Brc1cnc(NCCCOCC2CCOC2)nc1` (stereo not drawn), with -7.311%; and `CC(=O)c1cc(CC(=O)NCc2ccc(F)cc2)cs1`, with -15.8%.
In the case of `Cl.Cl.O=C(NCc1cncc2c1CCN(C1CCOCC1)C2)c1ccco1`, the “Percent Effect” value came out at 116%.
As to `O=C(Nc1ccc(CCN2CCC(O)CC2)cc1)C1CCOCC1`, the “Percent Effect” value is on record as 8.941%.
Consider `O=S(=O)(c1cccs1)N1CCCCC1c1ccn[nH]1` (stereo not drawn), for which the “Percent Effect” value stood at 120.2%.
With `O=C(C1CCC1)N1CCC(=O)N(C2CC2)Cc2cc(F)ccc21` the figure was 89.78%; with `Cc1cc(CN2CCCC2c2noc(C3CC3)n2)c2ccccc2n1` (stereo not drawn), 1.295%.
For `CN(CCc1cn[nH]c1)Cc1nc(Cc2cccc(F)c2)no1`, the “Percent Effect” value is -20.63%.
With `Nc1cc(-c2cc(C(=O)O)ccc2Cl)c2cc[nH]c2n1` the figure was 2.257%; with `CCCc1nc(N2Cc3cnn(Cc4ccc(F)cc4)c3C2)no1`, 5.743%.
Consider `O=C(O)C(=O)O.c1cnc(-c2noc(C3CN(Cc4ccsc4)C3)n2)cn1`, for which the “Percent Effect” value worked out at 20.73%.
In the case of `Cc1nccnc1N1Cc2cnn(Cc3ccc(F)cc3)c2C1`, the “Percent Effect” value came to 9.58%.
For `Cc1cnc(C)c(-c2cc(O)c3c(c2)CN(c2nccs2)CCO3)n1`, the “Percent Effect” value is -4.792%.
With `Cc1nc2cc(O)nn2c(C)c1CCC(=O)NCCc1nccn1C` the figure was 84.09%; with `Cc1ccc(C(NC(=O)Cn2cc(C3CC3)nn2)C2CC2)cc1` (stereo not drawn), -17.63%; with `CCn1c(CN2CCCC2)nnc1C1CCN(Cc2cc(C)no2)CC1`, -0.1861%.
On to `CCn1c(C)nnc1SCCNc1nc(C)nc2c1cnn2C`, for which the “Percent Effect” value is on record as -4.457%.
In the case of `O=C(CN1CCOC(Cn2cccn2)C1)Nc1nccs1` (stereo not drawn), the “Percent Effect” value was -0.2623%.
Turning to `CC(C)C(=O)N1CCCc2c(cnn2-c2ccccc2)C1`, the “Percent Effect” value came to 142.7%.
For `O=C(NC1CC1)C1CN(c2nc3ccccc3s2)CCN1` (stereo not drawn), the “Percent Effect” value is given as -6.534%.
For `O=C(CCc1cc(Cl)no1)N1CCCCC1CCN1CCOCC1` (stereo not drawn), the “Percent Effect” value was -7.331%.
In the case of `CC(C)CC(=O)N1CCC2(CC1)OC(C(N)=O)Cn1ccnc12.O=C(O)C(F)(F)F` (stereo not drawn), the “Percent Effect” value is 113.8%.
In the case of `Cc1ccc(NS(=O)(=O)c2cnn(-c3ccccc3)c2)c(C(=O)O)c1`, the “Percent Effect” value came out at 131.3%.
Take `CSc1cccc(CN(C)C(=O)Nc2nc(C)n(C)n2)c1`: the “Percent Effect” value is on record as 2.052%.
Regarding `CCN1CC(CN(C)Cc2nc(-c3ccc(F)cc3)oc2C)CC1=O` (stereo not drawn), the “Percent Effect” value was found to be 117.1%.
With `Cc1nc(C(C)C)sc1C(=O)N(C)Cc1cnn(C)c1`, the “Percent Effect” value came out at -3.073%.
Consider `Cc1csc(Nc2nccnc2C2CCCN2C(=O)C(C)C)n1` (stereo not drawn), for which the “Percent Effect” value was found to be 0.9263%.
With `CS(=O)(=O)NC1CCCN(C(=O)c2cccnc2)C1` (stereo not drawn), the “Percent Effect” value is recorded as 108.4%.
Take `Cn1cnc(-c2ccc(F)cc2)c1NC(=O)CCNC(=O)C(C)(C)C`: the “Percent Effect” value was -6.706%.
On to `CCCNC(=O)Cn1cc(-c2ccccc2)cn1`, for which the “Percent Effect” value was 1.367%.
For `CNS(=O)(=O)c1ccc(C(=O)NCCNc2ncccn2)cc1`, the “Percent Effect” value is recorded as 1.025%.
With `CN(CCS(=O)(=O)c1cc(Cl)ccc1Cl)CC(=O)Nc1cccc(F)c1` the figure was -24.13%; with `O=S(=O)(CCCN1CCCC(Cn2cncn2)C1)c1ccccc1` (stereo not drawn), 92.49%; with `N#Cc1ccc(N2CCCN(CC(=O)N3CCC3)CC2)cc1`, 4.301%.
For `Cc1ccc(C(=O)N2CC(C(N)=O)O[C@H](C)C2)c(C)c1` (stereo partly drawn), the “Percent Effect” value was -8.345%.

The values above are taken from ChEMBL document CHEMBL3988442, “University of Dundee, Small-Polar-MMV Screening Library” (2021).
